# What was measured:
# Experiment in all cases: yeast three-hybrid, YBZ-1, SC-Leu-His + 0.5 mM 3-AT, 4 days
# Conditions in all cases: tags: N-Gal4 AD-HA kept; label: inside an RPR1-promoter hybrid RNA with tandem MS2 sites; ssRNA
# [1] = biological target: PUM1 PUF domain R3-YWF (Homo sapiens, UniProt Q14671 828-1176, C935Y;R936W;Q939F)
# Outline: (§1)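 The interaction score is the logarithmic change in variant frequency from input to selection. It uses log2, with a pseudocount of 1 for absent variants, and frequencies came from PCR-amplified, Illumina-sequenced repeat regions. The libraries were Pumilio-1 PUF domains randomized at the three base-contacting residues per repeat, co-expressed with matching RNA elements in strain YBZ-1 (LexA–MS2 coat fusion, HIS3 reporter). Plating lasted four days on SC-Leu (input) or SC-Leu-His + 0.5 mM 3-AT (selection).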
# [2] = biological target: PUM1 PUF domain R3-SQQ (Homo sapiens, UniProt Q14671 828-1176, C935S;R936Q)
# Sequence of PUM1 PUF domain R3-SQQ (Q14671 828-1176 C935S/R936Q): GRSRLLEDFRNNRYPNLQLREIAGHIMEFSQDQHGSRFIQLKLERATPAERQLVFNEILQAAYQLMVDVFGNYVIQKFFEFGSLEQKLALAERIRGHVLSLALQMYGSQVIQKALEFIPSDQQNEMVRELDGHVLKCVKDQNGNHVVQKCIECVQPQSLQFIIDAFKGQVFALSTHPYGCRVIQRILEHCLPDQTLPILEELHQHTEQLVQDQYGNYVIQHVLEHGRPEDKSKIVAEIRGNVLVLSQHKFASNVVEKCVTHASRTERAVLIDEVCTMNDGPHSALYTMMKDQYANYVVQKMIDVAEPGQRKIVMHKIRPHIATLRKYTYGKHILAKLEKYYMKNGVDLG
# Outline: as §1
# [3] = biological target: PUM1 PUF domain R5-RCL (Homo sapiens, UniProt Q14671 828-1176, C1007R;R1008C;Q1011L)
# Sequence of PUM1 PUF domain R5-RCL (Q14671 828-1176 C1007R/R1008C/Q1011L): as the sequence (Q14671 828-1176 C935S/R936Q) above, with S108C, Q109R, C180R, R181C, Q184L counted along it
# Outline: as §1
# [4] = biological target: PUM1 PUF domain R5-RGE (Homo sapiens, UniProt Q14671 828-1176, C1007R;R1008G;Q1011E)
# Sequence of PUM1 PUF domain R5-RGE (Q14671 828-1176 C1007R/R1008G/Q1011E): as the sequence (Q14671 828-1176 C935S/R936Q) above, with S108C, Q109R, C180R, R181G, Q184E counted along it
# Outline: as §1
# [5] = biological target: PUM1 PUF domain R7-QSG (Homo sapiens, UniProt Q14671 828-1176, S1079Q;N1080S;E1083G)
# Sequence of PUM1 PUF domain R7-QSG (Q14671 828-1176 S1079Q/N1080S/E1083G): as the sequence (Q14671 828-1176 C935S/R936Q) above, with S108C, Q109R, S252Q, N253S, E256G counted along it
# Outline: as §1
# [6] = biological target: PUM1 PUF domain R7-KPL (Homo sapiens, UniProt Q14671 828-1176, S1079K;N1080P;E1083L)
# Sequence of PUM1 PUF domain R7-KPL (Q14671 828-1176 S1079K/N1080P/E1083L): as the sequence (Q14671 828-1176 C935S/R936Q) above, with S108C, Q109R, S252K, N253P, E256L counted along it
# Outline: as §1
# [7] = biological target: PUM1 PUF domain R8-HFN (Homo sapiens, UniProt Q14671 828-1176, N1122H;Y1123F;Q1126N)
# Sequence of PUM1 PUF domain R8-HFN (Q14671 828-1176 N1122H/Y1123F/Q1126N): as the sequence (Q14671 828-1176 C935S/R936Q) above, with S108C, Q109R, N295H, Y296F, Q299N counted along it
# Outline: as §1
# [8] = biological target: PUM1 PUF domain R2-RKC (Homo sapiens, UniProt Q14671 828-1176, N899R;Y900K;Q903C)
# Sequence of PUM1 PUF domain R2-RKC (Q14671 828-1176 N899R/Y900K/Q903C): as the sequence (Q14671 828-1176 C935S/R936Q) above, with N72R, Y73K, Q76C, S108C, Q109R counted along it
# Outline: as §1
# [9] = biological target: PUM1 PUF domain R1-TGR (Homo sapiens, UniProt Q14671 828-1176, S863T;R864G;Q867R)
# Sequence of PUM1 PUF domain R1-TGR (Q14671 828-1176 S863T/R864G/Q867R): as the sequence (Q14671 828-1176 C935S/R936Q) above, with S36T, R37G, Q40R, S108C, Q109R counted along it
# Outline: as §1
# Sequence of PUM1 PUF domain R3-YWF (Q14671 828-1176 C935Y/R936W/Q939F): as the sequence (Q14671 828-1176 C935S/R936Q) above, with S108Y, Q109W, Q112F counted along it
sequence,measurement,setting,value
GGCUAGAACUAGUGGAUCCCCCGGCGCCCGGCGGCUCGAGCCCGGGUAAGUGUAAGUAGUCUGCAUGCCGCCGGGCGCCAUGCCUGCAGGUCGACUCUAGAAAACAUG,binding signal,[1],3.54 log2 enrichment (interaction score)
GGCUAGAACUAGUGGAUCCCCCGGCGCCCGGCGGCUCGAGCCCGGGUAAGUGUAAAUAGUCUGCAUGCCGCCGGGCGCCAUGCCUGCAGGUCGACUCUAGAAAACAUG,binding signal,[2],2.27 log2 enrichment (interaction score)
GGCUAGAACUAGUGGAUCCCCCGGCGCCCGGCGGCUCGAGCCCGGGUAAGUGUUAAUAGUCUGCAUGCCGCCGGGCGCCAUGCCUGCAGGUCGACUCUAGAAAACAUG,binding signal,[3],2.91 log2 enrichment (interaction score)
same,binding signal,[4],0.96 log2 enrichment (interaction score)
GGCUAGAACUAGUGGAUCCCCCGGCGCCCGGCGGCUCGAGCCCGGGUAAGUGUCAAUAGUCUGCAUGCCGCCGGGCGCCAUGCCUGCAGGUCGACUCUAGAAAACAUG,binding signal,[3],1.64 log2 enrichment (interaction score)
same,binding signal,[4],2.34 log2 enrichment (interaction score)
GGCUAGAACUAGUGGAUCCCCCGGCGCCCGGCGGCUCGAGCCCGGGUAAGUUUAAAUAGUCUGCAUGCCGCCGGGCGCCAUGCCUGCAGGUCGACUCUAGAAAACAUG,binding signal,[5],2.85 log2 enrichment (interaction score)
GGCUAGAACUAGUGGAUCCCCCGGCGCCCGGCGGCUCGAGCCCGGGUAAGUCUAAAUAGUCUGCAUGCCGCCGGGCGCCAUGCCUGCAGGUCGACUCUAGAAAACAUG,binding signal,[6],2.86 log2 enrichment (interaction score)
GGCUAGAACUAGUGGAUCCCCCGGCGCCCGGCGGCUCGAGCCCGGGUAAGCGUAAAUAGUCUGCAUGCCGCCGGGCGCCAUGCCUGCAGGUCGACUCUAGAAAACAUG,binding signal,[7],3.57 log2 enrichment (interaction score)
GGCUAGAACUAGUGGAUCCCCCGGCGCCCGGCGGCUCGAGCCCGGGUAAGUGUAAAGAGUCUGCAUGCCGCCGGGCGCCAUGCCUGCAGGUCGACUCUAGAAAACAUG,binding signal,[8],5.3 log2 enrichment (interaction score)
GGCUAGAACUAGUGGAUCCCCCGGCGCCCGGCGGCUCGAGCCCGGGUAAGUGUAAAUCGUCUGCAUGCCGCCGGGCGCCAUGCCUGCAGGUCGACUCUAGAAAACAUG,binding signal,[9],2.65 log2 enrichment (interaction score)
GGCUAGAACUAGUGGAUCCCCCGGCGCCCGGCGGCUCGAGCCCGGGUAAGUGUAAAUUGUCUGCAUGCCGCCGGGCGCCAUGCCUGCAGGUCGACUCUAGAAAACAUG,binding signal,[9],0.64 log2 enrichment (interaction score)

# From publication PMC8384837, “Expanding the binding specificity for RNA recognition by a PUF domain”
